The values below come from PubChem BioAssay.

Each structure is given as a SMILES string. The source made the active and inactive calls.

Experiment [1] relates to Human papillomavirus type 1a protein E7 (residues 44-93). Description: small molecules binding HPV E7 44-93 – biochemical, small-molecule microarray, residues 44-93, 635 nm fluorescence, primary screen (AID 1108).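 Also: E7 fragment applied at 1 µg/mL in TBST for 1 h at 4 C; score combines spot fluorescence with its signal to noise ratio.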 As to conditions: fluorescence 635 nm, higher = more signal.
Experiment [2] can be described thus: hepatitis C replication reporter changes, two-sided – Huh7 cells, luciferase reporter, HCV replication inhibitor project, primary screen (AID 1109).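 Also: huh7 hepatoma cells harbouring a luciferase neomycin HCV replicon reporter; luciferase luminescence as measure of HCV replicon replication; test concentration not given here.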 The following applies: Huh7 HCV replicon luciferase reporter, 48 h; higher = more signal.
Experiment [3] has as its target Left-right determination factor 2 (Homo sapiens) (UniProt O00292). Put plainly: small molecules binding LEFTY2 protein – biochemical, small-molecule microarray, 635 nm fluorescence scan, primary screen (AID 1110). The following applies: higher = more signal.
In experiment [4] the target is Calmodulin-1 (Homo sapiens) (UniProt P0DP23). Description: small molecules binding calmodulin-1 with EGTA – biochemical, small-molecule microarray, Cy5-labelled CALM1, profiling panel (AID 1111).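 Also: labelled calmodulin applied in Tris saline Tween buffer holding calcium plus EGTA and DTT.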 The following applies: Cy5-CALM1 binding fluorescence, higher = more signal.
The target is the same in experiment [5]. Description: small molecules binding Ca-loaded calmodulin-1 – biochemical, small-molecule microarray, Cy5-labelled CALM1, plus calcium, artefact control for SMM control-protein annotation, profiling panel (AID 1112).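 Also: score merges spot fluorescence with signal to noise from triplicate slides.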 As to conditions: Cy5-CALM1 binding fluorescence, higher = more signal.
Experiment [6] is described as follows: probe aWnt5a binding to arrayed compounds – biochemical, biotinylated probe, 635/667 nm fluorescence, primary screen (AID 1113).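 Also: score merges 667 nm fluorescence intensity with signal-to-noise per printed feature.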 The following applies: small-molecule microarray, higher = more signal.
Experiment [7] is described as follows: probe aShh binding to arrayed compounds – biochemical, biotinylated probe, 635/667 nm fluorescence, primary screen (AID 1114).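 Also: probe is biotin-labelled aShh protein from a stem cell growth factor screen; measures binding of labelled protein to compounds printed on the slide; score merges feature fluorescence at 667 nm with signal-to-noise.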 As to conditions: small-molecule microarray, higher = more signal.
A short description of experiment [8]: probe aNog binding to arrayed compounds – biochemical, biotinylated probe, 635/667 nm fluorescence, primary screen (AID 1115).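 Also: probe is biotinylated aNog protein used at 0.15 µg/mL for 1 h at 4 C; z-score combines 667 nm fluorescence of each spot with its signal to noise.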 As to conditions: small-molecule microarray, higher = more signal.
The target of experiment [9] is Torsin-1A-interacting protein 1 (Homo sapiens) (UniProt Q5JTV8). Description: compound microarray binding of lysate hLAP1 – cell lysate, small-molecule microarray, COS7 lysate, 635/667 nm fluorescence, primary screen (AID 1116). As to conditions: 635 nm fluorescence, higher = more signal.
Experiment [10] deals with Alpha-bungarotoxin (Bungarus multicinctus) (UniProt P60615). Put plainly: compounds binding labelled alpha-BTX control protein – biochemical, small-molecule microarray, Alexa647 label, 635/667 nm fluorescence, artefact control for SMM control protein annotation, profiling panel (AID 1117). The following applies: alpha-BTX-A647 binding fluorescence, higher = more signal.
In a further experiment the target is Albumin (Bos taurus) (UniProt P02769). Description: compounds binding labelled BSA control protein – biochemical, small-molecule microarray, Alexa647 label, 635/667 nm fluorescence, artefact control for SMM control protein annotation, profiling panel (AID 1118).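 Also: score merges 667 nm emission intensity and signal-to-noise per printed compound spot.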 The following applies: BSA-A647 binding, fluorescence 635 nm, higher = more signal.
Experiment [11] can be described thus: probe aXIP binding to arrayed compounds – biochemical, NeuroSMM set, 635/667 nm fluorescence, primary screen (AID 1119).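 Also: probe is the protein aXip251-270 applied at 1 µg/mL to compound-printed slides; binding of probe to printed compounds measured as 667 nm fluorescence plus signal to noise.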 As to conditions: small-molecule microarray, higher = more signal, called active from +8 up or from −8 down.
The nature of experiment [12]: probe aNOTCH3 binding on compound microarray – biochemical, small-molecule microarray, 635/667 nm fluorescence, primary screen (AID 1120).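 Also: probe is a biotin-tagged antibody raised against NOTCH3 rather than NOTCH3 protein; score merges spot fluorescence near 667 nm with spot signal to noise.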 As to conditions: higher = more signal.
A short description of experiment [13]: probe aNOTCH2 binding on compound microarray – biochemical, small-molecule microarray, 635/667 nm fluorescence, primary screen (AID 1121).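 Also: score merges feature fluorescence read at 667 nm with its signal to noise.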 As to conditions: higher = more signal.
Experiment [14] addresses Carbonic anhydrase 2 (Homo sapiens) (UniProt P00918). Put plainly: compounds binding carbonic anhydrase 2 – biochemical, small-molecule microarray, Alexa647-labelled CAII, profiling panel (AID 1122). As to conditions: CAII-A647 binding fluorescence, higher = more signal.
Experiment [15] in a line: COS7 lysate on small-molecule microarray, probe aHis, 635 nm (AID 1123).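 Also: z-score combines 667nm fluorescence intensity with signal-to-noise per printed compound spot.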 As to conditions: COS7 cell lysate, fluorescence, higher = more signal.
The nature of experiment [16]: probe aLAP1 signal on lysate-treated microarray – cell lysate, small-molecule microarray, COS7 lysate, primary screen (AID 1124).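 Also: lysate comes from COS7 cells expressing LAP1 and is applied at 0.3 µg/mL; score merges spot fluorescence near 667 nm with signal-to-noise over triplicate slides.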 The following applies: probe aLAP1, fluorescence, higher = more signal.
The subject of another experiment is Sam68 (KHDRBS1). Description: compounds binding KHDRBS1 protein – biochemical, small-molecule microarray, 635 nm fluorescence, primary screen (AID 1125).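 Also: score merges 667 nm channel intensity with signal to noise over triplicate slides.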 The following applies: higher = more signal.
The test system of experiment [17] is Chordin-like protein 2 (CHRDL2). Description: compounds binding chordin-like 2 – biochemical, small-molecule microarray, 635 nm fluorescence, primary screen (AID 1126).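 Also: printed compound slides probed with Chrdl2 protein at 4 µg/mL for 1 h at 4 C; score merges 667 nm emission intensity with signal to noise over three replicate slides.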 As to conditions: fluorescence 635 nm, higher = more signal.
Experiment [18] addresses Concanavalin-A (Canavalia ensiformis) (UniProt P02866). Put plainly: compounds binding concanavalin A lectin – biochemical, small-molecule microarray, Alexa647 label, 635 nm, artefact control for SMM control protein annotation, primary screen (AID 1127).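 Also: z combines 667 nm emission intensity with signal-to-noise across three replicate slides.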 As to conditions: ConA-A647 binding fluorescence, higher = more signal.

Torsin-1A-interacting protein 1 (Homo sapiens), sequence (Q5JTV8 whole entry, looked up): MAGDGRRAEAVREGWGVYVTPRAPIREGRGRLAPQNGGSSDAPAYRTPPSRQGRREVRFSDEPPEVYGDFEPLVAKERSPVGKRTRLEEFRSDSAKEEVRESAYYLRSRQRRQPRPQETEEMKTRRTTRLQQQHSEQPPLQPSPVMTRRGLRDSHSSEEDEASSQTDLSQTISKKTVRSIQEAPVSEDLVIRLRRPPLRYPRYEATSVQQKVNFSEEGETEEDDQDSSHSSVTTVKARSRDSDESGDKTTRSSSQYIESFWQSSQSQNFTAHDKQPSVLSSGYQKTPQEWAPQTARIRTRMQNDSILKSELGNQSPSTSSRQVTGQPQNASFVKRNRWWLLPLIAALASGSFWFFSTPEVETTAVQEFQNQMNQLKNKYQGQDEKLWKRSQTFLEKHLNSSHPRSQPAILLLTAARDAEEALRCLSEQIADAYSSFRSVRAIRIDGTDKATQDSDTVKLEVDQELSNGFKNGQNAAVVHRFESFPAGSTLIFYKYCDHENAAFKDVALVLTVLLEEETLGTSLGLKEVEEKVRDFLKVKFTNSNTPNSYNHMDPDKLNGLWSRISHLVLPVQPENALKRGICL
Concanavalin-A (Canavalia ensiformis), sequence (P02866 whole entry, looked up): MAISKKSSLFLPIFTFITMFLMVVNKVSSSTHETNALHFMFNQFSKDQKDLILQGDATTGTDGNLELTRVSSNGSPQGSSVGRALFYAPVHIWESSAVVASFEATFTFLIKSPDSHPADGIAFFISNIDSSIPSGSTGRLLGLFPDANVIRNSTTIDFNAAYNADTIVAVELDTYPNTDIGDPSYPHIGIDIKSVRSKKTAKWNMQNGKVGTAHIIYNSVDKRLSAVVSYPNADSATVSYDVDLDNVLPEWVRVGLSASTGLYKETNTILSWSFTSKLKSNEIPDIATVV
Albumin (Bos taurus), sequence (P02769 whole entry, looked up): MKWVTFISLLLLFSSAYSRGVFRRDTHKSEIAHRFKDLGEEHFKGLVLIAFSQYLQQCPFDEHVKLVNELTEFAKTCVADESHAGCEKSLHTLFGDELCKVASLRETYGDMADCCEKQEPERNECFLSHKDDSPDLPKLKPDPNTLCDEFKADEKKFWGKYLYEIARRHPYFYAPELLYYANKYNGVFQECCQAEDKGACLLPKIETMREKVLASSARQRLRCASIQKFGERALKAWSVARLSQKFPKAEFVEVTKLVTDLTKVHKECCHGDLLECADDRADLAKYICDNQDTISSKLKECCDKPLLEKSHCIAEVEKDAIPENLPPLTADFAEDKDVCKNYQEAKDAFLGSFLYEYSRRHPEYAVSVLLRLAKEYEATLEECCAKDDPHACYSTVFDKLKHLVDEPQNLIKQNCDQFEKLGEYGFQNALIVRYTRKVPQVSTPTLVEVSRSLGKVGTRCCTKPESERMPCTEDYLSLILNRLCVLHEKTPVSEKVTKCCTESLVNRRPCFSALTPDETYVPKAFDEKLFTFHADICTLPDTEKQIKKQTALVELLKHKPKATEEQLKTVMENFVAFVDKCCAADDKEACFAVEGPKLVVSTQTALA
Alpha-bungarotoxin (Bungarus multicinctus), sequence (P60615 whole entry, looked up): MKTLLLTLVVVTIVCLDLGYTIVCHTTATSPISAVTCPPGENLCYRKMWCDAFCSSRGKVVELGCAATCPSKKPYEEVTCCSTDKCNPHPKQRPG
Left-right determination factor 2 (Homo sapiens), sequence (O00292 whole entry, looked up): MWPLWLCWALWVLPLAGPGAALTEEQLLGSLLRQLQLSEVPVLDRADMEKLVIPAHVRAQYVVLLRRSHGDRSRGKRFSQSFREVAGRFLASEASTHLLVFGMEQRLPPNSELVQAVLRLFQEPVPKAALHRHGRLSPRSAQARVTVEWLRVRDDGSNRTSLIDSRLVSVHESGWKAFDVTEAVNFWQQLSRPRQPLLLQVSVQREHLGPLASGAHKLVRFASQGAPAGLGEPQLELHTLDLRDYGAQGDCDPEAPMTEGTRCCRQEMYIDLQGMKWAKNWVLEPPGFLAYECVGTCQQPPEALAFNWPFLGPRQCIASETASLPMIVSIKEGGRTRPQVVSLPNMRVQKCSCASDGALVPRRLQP

With `COc1ccc(NN2C(C(O)c3cc(C(F)(F)F)cc(C(F)(F)F)c3)C=CC3C(=O)N(C4CCCCC4)C(=O)C32)cc1` (stereo not given), the composite z-score is 0.258 in [1]; -0.0774 in experiment [3]; 1.66 in experiment [4]; 0.0635 in [5]; 0.485 in experiment [6]; 0.611 in [7]. The composite z-score in experiment [8] turned out to be 1.82; in experiment [9] it was 1.06; in [10], 0.698; with Albumin (Bos taurus) it was 0.771; in [12], 1.02; in [13] it was 0.659. In addition, the composite z-score in [14] was found to be 0.589; in [15] it was 1.5; in experiment [16], 0.219; with Sam68 (KHDRBS1), 1.07; in experiment [17], 0.0186; in experiment [18], 1.04. In experiment [2], the z-score is -1.79. In addition, the composite Z-score in experiment [11] was -0.0097 (inactive).

Turning to `CC(C)N1CC=CC23O[C@@H]4C=CCCOC(=O)C4[C@H]2C(=O)N(CCCCCO)[C@@H]3C1=O` (stereo not given in full), the composite z-score in [1] was -0.734; in experiment [3], -1.18; in experiment [4] it was 0.861; in experiment [5], -1.34; in [6] it was -0.124; in [7], -0.0011. Moreover, the composite z-score in experiment [8] is -0.123; in experiment [9], 1.92; in [10], 2.25; in the experiment with Albumin (Bos taurus) it was 0.62; in [12], -0.214; in experiment [13], -0.153. Also, the composite z-score is 0.853 in experiment [14]; 0.19 in experiment [15]; 0.543 in experiment [16]; -0.411 in the experiment on Sam68 (KHDRBS1); -0.654 in experiment [17]; 0.878 in experiment [18]. In experiment [2], this compound had a z-score of -0.26. The composite Z-score in experiment [11] was 0.23 (inactive).

`C=CCOC(=O)[C@@H]1[C@H]2C(=O)O[C@H](c3ccccc3)[C@H](c3ccccc3)N2[C@H](c2ccc(OCCOC(=O)[C@H]3C[C@H]4C(=O)NCC(=O)N4[C@H]3c3ccc(O)cc3)cc2)[C@@]12C(=O)Nc1ccc(I)cc12`: the composite z-score in experiment [1] is 0.222; in experiment [3] it was 0.606; in experiment [4], 0.342; in experiment [5], -0.103; in experiment [6] it was -0.0758; in [7], -0.294. The composite z-score is 0.036 in [8]; 1.27 in experiment [9]; 1.74 in experiment [10]; -1.07 with Albumin (Bos taurus); -0.0711 in [12]; -0.117 in experiment [13]. Further, the composite z-score in experiment [14] is 0.323; in experiment [15], 1.94; in experiment [16] it was -0.159; in the experiment on Sam68 (KHDRBS1), 1.29; in experiment [17] it was 0.826; in experiment [18], 1.16. The compound also showed a z-score in experiment [2] of -2.09. The composite Z-score in experiment [11] is 0.683 (inactive).

With `Cc1ccc(S[C@]2(C(=O)NCCCN(C)C)CC(=O)N(Cc3ccccc3Cl)[C@@H]2c2ccc(CO)cc2I)cc1`, the composite z-score in [1] is -0.177; in experiment [3] it was -1.7; in experiment [4], 0.0681; in [5], 0.283; in experiment [6] it was -0.1; in experiment [7], -0.0681. The composite z-score in experiment [8] is 0.692; in experiment [9] it was 0.49; in experiment [10] it was 2.46; with Albumin (Bos taurus), -0.153; in experiment [12] it was -0.136; in experiment [13], -0.142. The composite z-score is 0.815 in experiment [14]; 0.429 in experiment [15]; 0.0345 in experiment [16]; -0.406 in the experiment on Sam68 (KHDRBS1); -0.697 in [17]; -0.708 in experiment [18]. Moreover, the z-score in experiment [2] was -1.55. For the same compound, the composite Z-score in experiment [11] was 0.153 (inactive).

`CO[C@H]1O[C@H](CO)[C@@H](OC(=O)Nc2ccccc2)[C@@H]2OC(=O)[C@H](Cc3ccccc3)C/C=C/C[C@@H](Cc3ccccc3)C(=O)O[C@@H]12`: the composite z-score in [1] was 1.04; in [3] it was 0.587; in experiment [4], 1.68; in experiment [5], -0.123; in [6], -0.0545; in [7], 0.0639. Moreover, the composite z-score in [8] is 0.696; in experiment [9], 1.07; in experiment [10] it was 0.269; in the experiment with Albumin (Bos taurus) it was 0.548; in [12], 0.177; in experiment [13] it was 0.371. For the same compound, the composite z-score amounted to 0.559 in experiment [14]; 1.28 in experiment [15]; 0.597 in [16]; 0.921 in the experiment with Sam68 (KHDRBS1); 0.152 in [17]; 0.628 in experiment [18]. The z-score in experiment [2] is -3.45. The composite Z-score in [11] was 1.96 (inactive).

On to `O=C(NCCO)C1=C[C@H](Oc2ccccc2I)[C@@H](O)[C@H](NCc2ccc(F)cc2)C1`, for which the composite z-score is -0.938 in experiment [1]; 0.949 in experiment [3]; -0.815 in experiment [4]; -2.87 in experiment [5]; -0.237 in experiment [6]; -0.262 in experiment [7]. For the same compound, the composite z-score in experiment [8] was -0.0542; in experiment [9] it was 5.01; in [10], -0.89; in the experiment with Albumin (Bos taurus), -1.89; in experiment [12] it was -0.161; in [13] it was -0.14. In addition, the composite z-score is -0.934 in [14]; -0.809 in [15]; 1 in experiment [16]; -0.285 in the experiment with Sam68 (KHDRBS1); -0.0242 in experiment [17]; -1.83 in [18]. The compound also showed a z-score in experiment [2] of -3.66. Also, the composite Z-score in experiment [11] is -0.48 (inactive).
